Our source for the AC50 and outcome values is PubChem BioAssay (EPA / NIEHS).

The structures appear in SMILES notation. “And” between values parts separate entries of the source, which are not always exact repeats. Equal values may be shown once. Records with an inconclusive call do not appear. More than one record can exist for a structure, and the calls need not agree. The source made the active and inactive calls. How the source made its calls, unless noted: active means hit-call score of the fitted dose curve at least 0.9, where 1 is the maximum; inconclusive means response in the unintended direction; inactive means score below 0.9.

Read-out in assay [1]: xenobiotic metabolism (CYP1A2), CYP1A2 (gene 1544)
As to the kind of experiment: CLD_CYP1A2_48hr: CellzDirect (CLD) Gene Expression Assay for xenobiotic metabolism (CYP1A2) at 48 hours (AID 2283703). Summed up:
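Primary human hepatocytes from two donor preparations were dosed daily for two days at multiple concentrations in 0.2% DMSO vehicle. CYP1A2 mRNA was measured at 48 hours by chemiluminescent quantitative nuclease protection assay, with gain of signal fitted versus DMSO and cytotoxicity annotated from morphology.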

Read-out in assay [2]: Broad substrate specificity ATP-binding cassette transporter ABCG2 (Homo sapiens) (UniProt Q9UNQ0)
As to the kind of experiment: CLD_ABCG2_48hr: CellzDirect (CLD) Gene Expression Assay for ABC Transporter (ABCG2) at 48 hours (AID 2283704).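 On AC50: potency for induction of ABCG2 mRNA above the DMSO baseline.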 In outline:
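Primary human hepatocytes from two donors, dosed daily for 2 days, 0.2% DMSO vehicle, several concentrations. ABCG2 mRNA at 48 h by qNPA chemiluminescence, gain fitted versus DMSO; cytotoxicity flagged by morphology.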

Read-out in assay [3]: xenobiotic metabolism (CYP1A1), CYP1A1 (gene 1543)
As to the kind of experiment: CLD_CYP1A1_48hr: CellzDirect (CLD) Gene Expression Assay for xenobiotic metabolism (CYP1A1) at 48 hours (AID 2283705). In outline:
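Primary human hepatocytes from two donors dosed daily for two days at multiple concentrations, 0.2% DMSO vehicle; CYP1A1 mRNA induction at 48 h by qNPA chemiluminescence. Cytotoxicity noted by phase-contrast morphology.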

Read-out in assay [4]: Glyceraldehyde-3-phosphate dehydrogenase (Homo sapiens) (UniProt P04406)
As to the kind of experiment: CLD_GAPDH_48hr: CellzDirect (CLD) Gene Expression Assay for Baseline Control (Glyceraldehyde 3-phosphate dehydrogenase) at 48 hours (AID 2283706).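 Further: active means higher GAPDH mRNA than DMSO vehicle.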 Summed up:
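Primary human hepatocytes dosed daily for two days with fresh chemical at multiple concentrations, 0.2% DMSO vehicle; GAPDH mRNA measured at 48 h by quantitative nuclease protection assay with chemiluminescence, fitted upward relative to DMSO as background control.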

Read-out in assay [5]: organic anion transporter (SLCO1B1), SLCO1B1 (gene 10599)
As to the kind of experiment: CLD_SLCO1B1_48hr: CellzDirect (CLD) Gene Expression Assay for organic anion transporter (SLCO1B1) at 48 hours (AID 2283707). In outline:
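Primary human hepatocytes from two donor preparations dosed daily for two days with multiple concentrations, 0.2% DMSO vehicle. SLCO1B1 mRNA at 48 h by quantitative nuclease protection assay, chemiluminescence; gain-of-signal fitted versus DMSO.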

Read-out in assay [6]: alkyl and aryl transferase (GSTA2), GSTA2 (gene 2939)
As to the kind of experiment: CLD_GSTA2_48hr: CellzDirect (CLD) Gene Expression Assay for alkyl and aryl transferase (GSTA2) at 48 hours (AID 2283708).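 Further: active means mRNA induction above DMSO vehicle baseline.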 In outline: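 Primary human hepatocytes dosed daily for two days (0.2% DMSO vehicle), harvested at 48 h. GSTA2 mRNA induction measured by quantitative nuclease protection assay with chemiluminescent imaging, fitted for gain of signal relative to DMSO.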

Read-out in assay [7]: sulfotransferase (SULT2A), SULT2A1 (gene 6822)
As to the kind of experiment: CLD_SULT2A_48hr: CellzDirect (CLD) Gene Expression Assay for sulfotransferase (SULT2A) at 48 hours (AID 2283710).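 Further: hits raise SULT2A1 transcript above the 0.2% DMSO vehicle baseline.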 In outline:
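Primary human hepatocytes (two donor preparations) dosed daily for two days with chemicals at multiple concentrations, vehicle 0.2% DMSO; SULT2A1 mRNA induction at 48 h by quantitative nuclease protection assay, chemiluminescent read-out, fitted for gain of signal versus DMSO.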

A short description of assay [8]: STM_H9_OrnithineISnorm_perc: Stemina devTOX quickPredict H9 human embryonic stem cell (hESC)-based Assay for Ornithine (ORN) Metabolite Biomarker, Normalized (AID 2283712; active means hit-call score of the fitted dose curve at least 0.9, where 1 is the maximum; inactive means score below 0.9;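 further: ornithine released into spent medium during last day measured by mass spectrometry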). In outline: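 Cells: undifferentiated H9 hESC. Dosing: 72 h, media replaced every 24 h. Sample: final 24-h conditioned media, 40% acetonitrile. Read: UPLC-HRMS ornithine area vs 13C standard, % DMSO control.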

A short description of assay [9]: STM_H9_CystineISnorm_perc: Stemina devTOX quickPredict H9 human embryonic stem cell (hESC)-based Assay for Cystine (CYSS) Metabolite Biomarker, Normalized (AID 2283713; active means hit-call score of the fitted dose curve at least 0.9, where 1 is the maximum; inactive means score below 0.9). Summed up:
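Secreted cystine was measured by UPLC-HRMS in H9 hESC medium after 72h compound exposure with 24-hourly replenishment. Values are standard-normalized areas relative to 0.1% DMSO.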

Read-out in assay [10]: glucuronosyltransferase (UGT1A1), UGT1A1 (gene 54658)
As to the kind of experiment: CLD_UGT1A1_48hr: CellzDirect (CLD) Gene Expression Assay for glucuronosyltransferase (UGT1A1) at 48 hours (AID 2283709).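 Further: actives increase expression relative to DMSO so potency refers to induction.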 Summed up: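 Human primary hepatocytes dosed daily for two days (0.2% DMSO vehicle), harvested at 48 h. UGT1A1 mRNA induction measured by quantitative nuclease protection assay with chemiluminescence; gain of signal versus DMSO; cytotoxicity flagged from morphology.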

Glyceraldehyde-3-phosphate dehydrogenase (Homo sapiens), sequence (P04406 whole entry, looked up): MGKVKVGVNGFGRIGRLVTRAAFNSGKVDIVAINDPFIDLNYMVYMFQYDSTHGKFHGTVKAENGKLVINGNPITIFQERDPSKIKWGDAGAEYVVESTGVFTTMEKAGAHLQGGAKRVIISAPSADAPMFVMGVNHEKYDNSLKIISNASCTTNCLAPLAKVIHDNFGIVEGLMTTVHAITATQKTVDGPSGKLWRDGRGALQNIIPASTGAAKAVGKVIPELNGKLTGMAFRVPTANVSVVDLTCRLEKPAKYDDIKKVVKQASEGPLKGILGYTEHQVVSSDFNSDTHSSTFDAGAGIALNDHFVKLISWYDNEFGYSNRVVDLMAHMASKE
Broad substrate specificity ATP-binding cassette transporter ABCG2 (Homo sapiens), sequence (Q9UNQ0 whole entry, looked up): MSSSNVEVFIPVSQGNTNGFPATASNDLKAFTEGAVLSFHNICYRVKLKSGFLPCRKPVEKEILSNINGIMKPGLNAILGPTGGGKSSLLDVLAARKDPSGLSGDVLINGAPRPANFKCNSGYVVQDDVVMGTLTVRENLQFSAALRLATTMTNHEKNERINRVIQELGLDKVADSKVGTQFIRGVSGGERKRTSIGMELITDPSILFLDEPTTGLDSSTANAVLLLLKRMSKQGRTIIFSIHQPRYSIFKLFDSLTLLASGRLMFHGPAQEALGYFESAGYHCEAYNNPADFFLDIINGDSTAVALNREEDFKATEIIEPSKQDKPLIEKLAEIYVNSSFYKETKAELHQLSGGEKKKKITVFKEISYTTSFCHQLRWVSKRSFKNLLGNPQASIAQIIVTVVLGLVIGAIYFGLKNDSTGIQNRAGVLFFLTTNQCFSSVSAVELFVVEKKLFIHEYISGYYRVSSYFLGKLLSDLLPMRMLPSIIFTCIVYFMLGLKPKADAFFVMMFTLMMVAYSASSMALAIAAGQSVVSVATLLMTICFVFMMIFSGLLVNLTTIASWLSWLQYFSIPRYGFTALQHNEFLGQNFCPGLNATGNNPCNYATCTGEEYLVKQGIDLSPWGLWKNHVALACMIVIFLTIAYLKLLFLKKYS

Consider `COC(=O)C(C)Oc1ccc(Oc2ccc(Cl)cc2Cl)cc1` (configuration not stated), for which the AC50 in [1] is 20 µM (active) and 12.1 µM (active). Besides, the outcome in assay [1], in assay [2], in assay [3], in [4], in assay [5] and in [6] was inactive. For the same compound, in assay [7], the result was inactive.

Consider `CCCCC(CC)COC(=O)c1ccccc1C(=O)OCC(CC)CCCC` (configuration not stated), for which the call in [1], in [2], in assay [3], in [4], in [7] and in assay [8] was inactive. Moreover, the AC50 in assay [9] was 30 µM (active).

As for `Cc1ccc(-c2c(Cl)nc(C#N)n2S(=O)(=O)N(C)C)cc1`, the outcome in assay [1], in assay [4] and in assay [6] was inactive. Besides, the AC50 in assay [3] was 20 µM (active).

Regarding `CO/C=C(/C(=O)OC)c1ccccc1Oc1cc(Oc2ccccc2C#N)ncn1`, the result in [2], in assay [8] and in [9] was inactive. In [6], the AC50 was 20 µM (active).

On to `N#Cc1nn(-c2c(Cl)cc(C(F)(F)F)cc2Cl)c(N)c1S(=O)C(F)(F)F` (configuration not stated), for which the AC50 in [2] is 31.6 µM (active); in assay [6], 4.25 µM (active); in assay [8] it was 35.5 µM (active); in assay [9] it was 88.7 µM (active). Further, the result in [3], in assay [4] and in [7] was inactive.

In the case of `CCNc1nc(Cl)nc(NC(C)C)n1`, the concentration at half-maximal activity (AC50) was 10.2 µM (active) in assay [1], 20 µM (active) in [3], 0.12 µM (active) in assay [8] and 42.3 µM (active) in assay [9]. In addition, the call in assay [4], in assay [5], in assay [6] and in assay [7] was inactive.

Regarding `C#CCOS(=O)OC1CCCCC1Oc1ccc(C(C)(C)C)cc1` (configuration not stated), the AC50 in [1] was 3.47 µM (active); in assay [8], 3.33 µM (active); in assay [9], 2.42 µM (active). Further, the compound was called inactive in [2], in assay [3], in assay [6] and in assay [7].

Regarding `CC1=C(C(=O)Nc2ccccc2)SCCO1`, the AC50 in [1] is 31.1 µM (active); in assay [3], 36.1 µM (active). Also, the outcome in [10] was inactive.

Regarding `N#Cc1cc(Br)c(O)c(Br)c1`, the compound was called inactive in assay [2], in assay [3], in assay [4], in assay [6] and in [7].

For `CON(C)C(=O)Nc1ccc(Cl)c(Cl)c1`, the AC50 in assay [1] was 1.27 µM (active); in [3], 3.68 µM (active); in assay [8] it was 50 µM (active); in assay [9], 73.3 µM (active). Moreover, the result in [7] was inactive.

`C=CCC1=C(C)[C@@H](OC(=O)[C@@H]2[C@@H](C=C(C)C)C2(C)C)CC1=O`: the outcome in [1], in [2], in assay [6], in [7], in assay [8] and in [9] was inactive.

Consider `CC(C)Oc1cc(-n2nc(C(C)(C)C)oc2=O)c(Cl)cc1Cl`, for which the half-maximal activity concentration (AC50) in assay [1] was 6.1 µM (active); in assay [3] it was 4.01 µM (active); in [7], 2.92 µM (active). The compound was classed as inactive in [2] and in assay [6].

For `CCOC(=O)CC(SP(=S)(OC)OC)C(=O)OCC` (configuration not stated), the AC50 in assay [1] is 5.39 µM (active); in assay [8], 76.9 µM (active); in assay [9], 86.9 µM (active). Moreover, the call in [2], in assay [4], in [6] and in assay [7] was inactive.

As to `COP(N)(=O)SC` (configuration not stated), the outcome in [1], in assay [2], in assay [5], in assay [6] and in [7] was inactive.

`Oc1ccccc1-c1ccccc1`: the AC50 in [1] was 9.96 µM (active). The compound was classed as inactive in assay [2], in assay [5], in [6] and in [7].

As to `CCc1nn(C)c(C(=O)NCc2ccc(C(C)(C)C)cc2)c1Cl`, the AC50 in [2] was 26.2 µM (active); in [3] it was 8.98 µM (active); in [7] it was 20 µM (active); in [8] it was 1.84 µM (active); in assay [9], 1.82 µM (active). The result in assay [6] was inactive.

`O=C(Nc1ccccc1)Nc1ccnc(Cl)c1`: the AC50 is 7.3 µM (active) in assay [1], 10.8 µM (active) in assay [3] and 6.7 µM (active) in assay [10]. Also, the compound was classed as inactive in [2] and in assay [7].

For the compound `CCCCNC(=O)n1c(NC(=O)OC)nc2ccccc21`, the AC50 in assay [1] was 6.67 µM (active); in assay [3] it was 33.1 µM (active); in assay [8], 6.13 µM (active); in assay [9] it was 8.39 µM (active). Also, the compound was called inactive in assay [4] and in [6].

As to `COc1cnc(OC)n2nc(NS(=O)(=O)c3c(OCC(F)F)cccc3C(F)(F)F)nc12`, the compound was called inactive in [1], in assay [3], in [5], in [6] and in assay [7].

As for `CCON=C(CC)C1=C(O)CC(c2c(C)cc(C)cc2C)CC1=O` (configuration not stated), the result in assay [1], in assay [4], in [6], in assay [7], in assay [8] and in [9] was inactive.

Take `CNC(=O)ON=CC(C)(C)SC`: the result in assay [4] and in assay [6] was inactive.

`CC(Oc1ccc(Cl)cc1Cl)C(=O)O` (configuration not stated): the result in assay [1], in [4], in [6], in assay [10] and in assay [7] was inactive.

As to `COc1ccc(C(c2ccc(OC)cc2)C(Cl)(Cl)Cl)cc1`, the AC50 in [1] was 8.31 µM (active); in [3], 20 µM (active). Moreover, the outcome in [7], in assay [8] and in assay [9] was inactive.

Consider `COc1nc(NC(C)C)nc(NC(C)C)n1`, for which the AC50 in [1] was 7.97 µM (active); in [3], 4.52 µM (active); in assay [9], 13.5 µM (active). The call in assay [5], in assay [7] and in assay [8] was inactive.

As for `CCOP(=S)(OCC)SCn1c(=O)oc2cc(Cl)ccc21`, the results for the AC50 in assay [1] and in assay [3] were 3.96 µM (active) and 13.9 µM (active), respectively. The result in assay [7] was inactive.

Consider `Cc1c(F)c(F)c(COC(=O)C2C(/C=C(\Cl)C(F)(F)F)C2(C)C)c(F)c1F` (configuration not stated), for which the AC50 was 4.46 µM (active) in assay [1] and 20 µM (active) in assay [3]. Further, the compound was called inactive in assay [2], in assay [6] and in [7].

For `COC(=O)c1ccccc1C(=O)OC`, the compound was called inactive in assay [1], in [2], in assay [5], in [6], in [7] and in assay [8]. In addition, in [9], the result was inactive.

With `OC(c1ccc(Cl)cc1)(c1cncnc1)c1ccccc1Cl` (configuration not stated), the AC50 in assay [2] was 33.4 µM (active); in [6] it was 15.8 µM (active); in assay [8], 50 µM (active). For the same compound, the result in assay [3], in [10] and in assay [7] was inactive.

Turning to `CCOC(=O)C(Cl)Cc1cc(-n2nc(C)n(C(F)F)c2=O)c(F)cc1Cl` (configuration not stated), the outcome in assay [3], in assay [6], in assay [10] and in assay [7] was inactive.
